Most compounds without a hit are left out; they make up all but 2.2% or so of the library.
CHRM1 antagonist: blocks human M1 muscarinic receptor; CHO-K1 hM1, Fluo-8 calcium fluorescence, ACh EC80 antagonist; inhibition, % at 3 µM; actives 1.3% (n = 360,000);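 active = percent inhibition above its own plate's cutoff, namely the mean of that plate's compound wells plus 3 SD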;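 note: peak over basal fluorescence ratio during 140 s after agonist addition; 0% = ACh EC80 plus DMSO and 100% = DMSO alone without agonist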
Target sequence (P11229 whole entry, looked up): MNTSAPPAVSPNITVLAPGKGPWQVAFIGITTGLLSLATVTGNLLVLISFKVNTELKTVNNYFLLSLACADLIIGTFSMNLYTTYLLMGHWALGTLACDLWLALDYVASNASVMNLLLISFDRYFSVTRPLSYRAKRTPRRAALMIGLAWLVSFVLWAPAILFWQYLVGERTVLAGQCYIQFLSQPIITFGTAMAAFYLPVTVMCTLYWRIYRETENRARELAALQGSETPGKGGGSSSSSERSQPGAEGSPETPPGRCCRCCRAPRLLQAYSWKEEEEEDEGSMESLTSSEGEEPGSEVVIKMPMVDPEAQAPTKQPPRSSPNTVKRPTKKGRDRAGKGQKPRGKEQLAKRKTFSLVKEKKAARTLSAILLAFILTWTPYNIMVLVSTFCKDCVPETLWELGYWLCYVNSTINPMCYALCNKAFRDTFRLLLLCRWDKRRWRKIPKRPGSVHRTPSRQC
M1 PAM: potentiates human M1 receptor response to acetylcholine; P11229; CHO-K1 hM1, Fluo-8 calcium fluorescence, ACh EC20; 0% = ACh EC20, 100% = maximal ACh; activation, % at 3 µM; actives 0.088% (n = 360,000); in the data active = activation above about 19%, passing the limit was not always enough
CHRM1 agonist: activates human CHRM1 receptor. P11229. CHO-K1 hM1, Fluo-8 calcium fluorescence, agonist mode; 0% DMSO, 100% acetylcholine EC100. activation, % at 3 µM. actives 0.33% (n = 360,000);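 active = activation above the run's mean compound activation plus 3 SD, cut at about 16% in these data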;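 note: peak over basal fluorescence ratio within a 140 s kinetic read after compound addition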
CHRM4 PAM: CHRM4 positive allosteric modulation | P08173 | activation, % at 3 µM | AID 624126 | actives 0.4% (n = 360,000) | CHO-K1 hM4/Gqi5, Fluo-8 calcium fluorescence, ACh EC20; 0% = ACh EC20, 100% = maximal ACh;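 active = activation above its plate's cutoff, the mean activation of sample wells plus 3 SD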
CHRM4 antagonist: CHRM4 antagonism in calcium assay. AID 624125. actives 0.73% (n = 360,000). CHO-hM4 cells, ACh EC80, Fluo-8 calcium fluorescence. inhibition, % at 3 µM;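 active = inhibition above its plate's cutoff, the mean inhibition of sample wells plus 3 SD, cut at about 27% in these data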;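 note: 0% = acetylcholine EC80 with DMSO and 100% = DMSO without agonist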
M4 ag: CHRM4 agonism in calcium assay. activation, % at 3 µM. CHO-K1 hM4/Gqi5, Fluo-8 calcium fluorescence; vehicle 0%, full acetylcholine response 100%. actives 0.14% (n = 360,000). P08173;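 active = activation above the run mean over all test wells plus 3 SD, cut at about 32% in these data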;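 note: peak over basal fluorescence ratio per well then scaled between controls; 0% = DMSO wells and 100% = acetylcholine at EC100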
Active calls of the source: *; ! = not active in a repeat.

SMILES | CHRM1 antagonist | M1 PAM | CHRM1 agonist | CHRM4 PAM | CHRM4 antagonist | M4 ag
CCc1cccc(C)c1NC(=O)C1=C(C(=O)O)CCCC1 | 2 | 0 | -1 | 5 | 28* | 2
O=C(C1CCN(c2ncnc3c2nc2n3CCCCC2)CC1)N1CCN(c2ccc(F)cc2)CC1 | -1 | -7 | 30* | -2 | 5 | 6
CCOC(=O)Cc1csc(NC(=O)c2ccc(NC(C)=O)cc2)n1 | -4 | 6 | -1 | 8 | -12 | 3
O=C(/C=C/c1ccco1)NC(=S)Nc1ccccn1 | -5 | 6 | 1 | -1 | 0 | 1
Cc1ccc(S(=O)(=O)NC(CC(C)C)C(=O)Oc2ccc3c4c(c(=O)oc3c2)CCC4)cc1 (stereo not given) | 43* | -19 | -4 | -22 | 25 | 12
O=C(CSc1nnc(Cn2nnc3ccccc32)o1)N(Cc1ccc(Cl)cc1)c1ccccc1 | 20* | -12 | 1 | -12 | 13 | 8
O=C1c2ccc(-c3ccc(Cl)c(C(F)(F)F)c3)cc2S(=O)(=O)c2cccc(C(=O)N3CCN(c4ncc(Br)cn4)CC3)c21 | -7 | 7 | -3 | 12 | -3 | -1
Cc1ccc(C(=O)N/C(=C/c2cccnc2)C(=O)NCc2ccco2)cc1 | -6 | 2 | -2 | 8 | -1 | 0
Nc1nnc(SCc2ccc(Cl)cc2)s1 | 28* | -11 | -5 | -2 | 8 | 0
O=C(/C=C/c1c(F)cccc1Cl)c1ccc(O)cc1 | -13 | 4 | -2 | -15 | 39* | -1
COc1ccc2cc1Oc1ccc(cc1)C[C@H]1c3c(cc4c(c3Oc3cc5c(cc3OC)CCN(C)[C@@H]5C2)OCO4)CCN1C | -32 | -6 | -7 | -11 | 13 | 3
CCC(C)[C@@H](C(=O)Nc1ccc2c(c1)OCO2)N1Cc2ccccc2C1=O (stereo not given in full) | 1 | 0 | -3 | 19* | -19 | -2
CC(C)C(=O)NCCn1ccc2ccccc21 | -10 | 12 | 0 | 30* | 3 | 1
COc1ccc(NC(=O)CN(C)S(=O)(=O)c2ccc(Br)s2)cc1OC | -15 | 15 | 1 | 0 | -7 | 3
COc1ccc2c(c1OC)C(=O)N1c3ccccc3C(=O)N(c3ccccc3)C21 (stereo not given) | 32* | -5 | 1 | -14 | 16 | 16
CCOC(=O)c1cnc2c(C)cccc2c1Nc1cccc(C(=O)O)c1 | 7 | 0 | -4 | 14 | 30* | 2
COc1ccccc1CN1CCN(Cc2nc(Cc3ccccc3)no2)CC1 | -3 | -7 | -14 | -11 | 9 | 0
CCn1c(CSc2nnc(-c3ccoc3C)n2C)nc2cc(S(=O)(=O)N(C)C)ccc21 | -10 | 9 | -3 | -4 | 0 | 1
COc1ccc(/C=C2\SC(=O)NC2=S)cc1OC | 15 | -9 | 7 | -28 | 20 | 33*
CC1=C/C(=N\OS(=O)(=O)c2ccccc2)C(C)=CC1=O | 32* | -11 | 10 | -16 | 70* | 18
Cc1cc(C)c(C)c(OCCCCN(C)Cc2ccccc2)c1 | 65* | -29 | -7 | -15 | 7 | 3
N#Cc1ccccc1NC(=S)Nc1ccc(F)cc1 | 8 | -1 | -3 | 8 | 2 | 2
Cc1cc(C)c2nc(N3CCC(C(=O)N4CCCC4)CC3)sc2c1 | 37* | -23 | -8 | -12 | 12 | 0
COC(=O)c1cc(NC(=O)c2c(-c3ccccc3)noc2C)ccc1N1CCOCC1 | -11 | 9 | -3 | 3 | 1 | 2
O=C(C1CCN(S(=O)(=O)c2cccc3cccnc23)CC1)N1CCn2c1nc1ccccc12 | 11 | -1 | 43* | 5 | -14 | 7
SMILES | CHRM1 antagonist | M1 PAM | CHRM1 agonist | CHRM4 PAM | CHRM4 antagonist | M4 ag
CCOC(=O)c1c(NC(=O)c2ccccc2Br)sc2c1CCc1ccccc1-2 | 8 | -3 | -3 | 18 | -3 | 0
CC1CCN(CC(=O)Nc2nc(-c3ccccc3)cs2)CC1 | 4 | -3 | -5 | 0 | 4 | 3
CCCC(=O)N1CCC(Cc2ccccc2)CC1 | -12 | 13 | 6 | -5 | 9 | -1
OC1C(O)C(O)C(O)C(O)C1O (stereo not given) | 100*! | -1 | -1 | 6 | -31 | 0
CCN1CCN(c2ccc(NC(=O)CCc3c(C)nc4c(-c5ccc(F)cc5)c(C)nn4c3C)cc2)CC1 | 34* | -26 | -9 | -8 | 15 | 3
COc1cccc(NC(=O)CN2CCN(c3ccc(F)cc3)CC2)c1 | -11 | 6 | -5 | 3 | -6 | 1
O=C(N/N=C/c1ccccc1)c1ccc(NC(=O)c2ccc(F)cc2)cc1 | -4 | 6 | -5 | 24* | 16 | 13
COc1ccccc1C(CNC(=O)c1cccc(NS(=O)(=O)c2ccc(C)c(F)c2)c1)N1CCCC1 (stereo not given) | 84* | -26 | -8 | -15 | 21 | 1
CCN(CC)CC#CCC(O)(c1ccccc1)c1ccc(Br)cc1 (stereo not given) | 92* | -23 | -4 | -25 | 30* | 7
Cc1ccc(C(=O)C2C(c3ccc(-c4ccccc4[N+](=O)[O-])o3)NC(=O)NC2(O)C(F)(F)F)cc1 (stereo not given) | -11 | 1 | 1 | 1 | 0 | 3
COc1cc(OC)c2c(-c3cccc(-c4sccc4C(C)=O)c3)cc(=O)oc2c1 | -6 | -6 | -7 | 6 | -13 | 0
CN(C)Cc1ccccc1CCc1ccccc1 | 60* | -25 | -9 | -14 | 31* | 1
S=C(Nc1ccccc1)Nc1ccc(Cl)cn1 | 37* | -13 | -5 | -14 | 10 | 16
Cc1ccc(C2=NNC(c3ccc(Cl)cc3)=Nc3ccccc32)o1 | -20 | 12 | -9 | 25* | 9 | 0
Cc1cccc(NC(=S)NC2CCCCCC2)c1C | -11 | 9 | -7 | -7 | 3 | 0
O=S(=O)(Nc1nc2ccccc2nc1NCC1CCCO1)c1ccc(F)cc1 (stereo not given) | -10 | 6 | -2 | 2 | -5 | 1
CCOc1ccc(NS(=O)(=O)c2ccc(C(=O)NCC(c3cccs3)N3CCOCC3)cc2)cc1 (stereo not given) | 18 | -3 | 29* | -8 | 8 | 39*
Cc1ccccc1N(C(=O)c1snc(C(N)=O)c1N)C(C(=O)NCc1ccccc1)c1ccc(O)cc1 (stereo not given) | 10 | -1 | 2 | -13 | 2 | 21
COC(=O)c1ccc(Cn2c(O)c(N=O)c3ccccc32)o1 | -14 | 13 | 11 | 8 | -1 | -1
COc1ccc(NC(=O)c2ccccc2N(Cc2ccccc2)S(C)(=O)=O)c(OC)c1 | -10 | 4 | -2 | -4 | 1 | 2
COC(=O)c1c(C)[nH]c(C(=O)C(C)OC(=O)c2cc(C)oc2C)c1C (stereo not given) | 28* | -16 | -1 | -10 | 19 | 9

Screening results from PubChem.
